Data as given in PubChem BioAssay (Tox21).
Inconclusive results are not listed. Activity calls are given as the source filed them. The call rests on the fitted dose curve; in most records, active means well fitted curve in the direction sought with a large enough effect in the repeat runs; inconclusive means weak or mixed curves; inactive means no such curve, though single readings can be large; an effect the other way counts as inactive or inconclusive.

What was measured:
[1] = Caspase-3/7 induction in HepG2 cells by small molecules, qHTS assay (AID 1346978); further: nearly all actives have a fitted effect of over 15% in size
Method in brief: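 Wild-type HepG2 cells, 2,000/well, settled 5 hr at 37 C and 5% CO2, then compound-treated for 17 hr; caspase-3/7 activity read by luminescent Caspase-Glo 3/7 after 30 min at room temperature.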

[2] = Caspase-3/7 induction in CHO-K1 cells by small molecules, qHTS cell viability counter screen (AID 1346979); further: nearly all actives have a fitted effect of over 35% in size; further: potency means the concentration at half of the fitted maximal effect
Method in brief: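 Viability readout by fluorescence (CellTiter-Fluor) on wild-type CHO-K1 cells exposed for 16hr at 37C and 5% CO2 to compounds delivered in DMSO; reagent incubated 1hr before reading.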

[3] = Caspase-3/7 induction in CHO-K1 cells by small molecules, qHTS assay (AID 1346980); further: nearly all actives have a fitted effect of over 15% in size
Method in brief: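 Wild-type CHO-K1 cells exposed to compounds for 17hr at 37 C, 5% CO2. Caspase-3/7 activity then measured by Caspase-Glo 3/7 luminescence after 30min at room temperature.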

[4] = Caspase-3/7 induction in HepG2 cells by small molecules, qHTS cell viability counter screen (AID 1346981); further: nearly all actives have a fitted effect of over 30% in size; further: potency means the concentration at half of the fitted maximal effect; on activity change, negative = cytotoxicity: series mostly up to about 92 µM
Method in brief: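 The parent HepG2 line is plated at 2,000 cells per well and rested 5 hr before compound pinning from DMSO stocks. Following a 16-hr treatment at 37 C, a fluorogenic live-cell substrate (CellTiter-Fluor) reports viability after 1 hr.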

[5] = target: Nuclear receptor subfamily 1 group I member 2 (Homo sapiens) (UniProt O75469); test: Human pregnane X receptor (PXR) small molecule agonists, qHTS assay (AID 1346982); further: nearly all actives have a fitted effect of over 35% in size; further: potency means the concentration at half of the fitted maximal effect
Method in brief: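 After plating in 5% charcoal-stripped FBS and a 5 hr rest, PXR-Luc HepG2 cells received compounds in DMSO. Following 24 hr at 37 C, ONE-Glo was added and light output read.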

[6] = target: Cytochrome P450 2D6 (Homo sapiens) (UniProt P10635); test: Cytochrome P450 Family 2 Subfamily D Member 6 (CYP2D6) small molecule antagonists: luciferase reporter qHTS assay (AID 1671196); further: nearly all actives have a fitted effect of over 50% in size; further: potency means the concentration at half of the fitted maximal effect; on activity change, negative = inhibition: series mostly up to about 120 µM
Method in brief: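 Quantitative HTS of Tox21 chemicals against CYP2D6 using a luminescent proluciferin substrate. After NADPH addition, 1 h room-temperature reaction; luminescence recorded 20 min post detection reagent.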

[7] = target: Cytochrome P450 2C19 (Homo sapiens) (UniProt P33261); test: Cytochrome P450 Family 2 Subfamily C Member 19 (CYP2C19) small molecule antagonists: luciferase reporter qHTS assay (AID 1671197); further: nearly all actives have a fitted effect of over 65% in size; further: potency means the concentration at half of the fitted maximal effect; on activity change, negative = inhibition: series mostly up to about 120 µM
Method in brief: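 Relative luminescence units recorded 20 min after the detection reagent stopped a 1 h, 37C CYP2C19 reaction on proluciferin substrate, which was started by NADPH regeneration following 10 min room-temperature compound preincubation; ketoconazole positive control.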

[8] = target: Nuclear receptor subfamily 1 group I member 2 (Rattus norvegicus) (UniProt Q9R1A7); test: Rat pregnane X receptor (rPXR) activation by small molecules, qHTS assay (AID 1346983); settings: rPXR luciferase reporter cells, One-Glo luminescence, 24 h; max activation: active compounds read high; further: nearly all actives have a fitted effect of over 20% in size
Method in brief: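 Cell-based rPXR activation assay: rPXR cells, 2,000 per well, rested 5hr at 37 C, then exposed to compounds in DMSO for 24 hr at 37 C. Luciferase activity read by One-Glo luminescence after 30 min at room temperature.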
On the % scale 0 is the no-effect control and ±100 the full control effect.

Nuclear receptor subfamily 1 group I member 2 (Homo sapiens), sequence (O75469 whole entry, looked up): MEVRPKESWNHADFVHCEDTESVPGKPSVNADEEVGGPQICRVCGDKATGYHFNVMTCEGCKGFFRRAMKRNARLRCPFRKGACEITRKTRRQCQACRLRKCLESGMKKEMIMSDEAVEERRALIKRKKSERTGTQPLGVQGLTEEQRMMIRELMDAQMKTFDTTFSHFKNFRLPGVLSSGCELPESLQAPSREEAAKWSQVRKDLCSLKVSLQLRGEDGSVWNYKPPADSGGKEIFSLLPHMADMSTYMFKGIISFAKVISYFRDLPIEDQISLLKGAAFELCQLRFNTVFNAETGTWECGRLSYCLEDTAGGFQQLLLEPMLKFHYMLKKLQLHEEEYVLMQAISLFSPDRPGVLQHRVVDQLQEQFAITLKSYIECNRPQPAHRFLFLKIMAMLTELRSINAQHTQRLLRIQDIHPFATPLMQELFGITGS
Cytochrome P450 2C19 (Homo sapiens), sequence (P33261 whole entry, looked up): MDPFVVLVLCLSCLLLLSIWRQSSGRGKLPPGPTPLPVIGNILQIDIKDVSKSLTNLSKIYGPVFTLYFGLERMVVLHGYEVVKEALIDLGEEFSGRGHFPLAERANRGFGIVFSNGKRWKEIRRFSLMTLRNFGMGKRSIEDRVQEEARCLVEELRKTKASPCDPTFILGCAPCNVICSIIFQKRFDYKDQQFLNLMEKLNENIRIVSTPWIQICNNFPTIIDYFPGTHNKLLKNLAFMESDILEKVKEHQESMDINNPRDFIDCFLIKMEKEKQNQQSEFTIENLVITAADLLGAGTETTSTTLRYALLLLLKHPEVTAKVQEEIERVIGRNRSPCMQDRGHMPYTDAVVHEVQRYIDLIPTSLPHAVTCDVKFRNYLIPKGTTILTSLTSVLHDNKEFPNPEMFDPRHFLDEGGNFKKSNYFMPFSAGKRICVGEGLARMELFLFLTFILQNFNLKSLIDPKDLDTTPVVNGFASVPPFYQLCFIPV
Cytochrome P450 2D6 (Homo sapiens), sequence (P10635 whole entry, looked up): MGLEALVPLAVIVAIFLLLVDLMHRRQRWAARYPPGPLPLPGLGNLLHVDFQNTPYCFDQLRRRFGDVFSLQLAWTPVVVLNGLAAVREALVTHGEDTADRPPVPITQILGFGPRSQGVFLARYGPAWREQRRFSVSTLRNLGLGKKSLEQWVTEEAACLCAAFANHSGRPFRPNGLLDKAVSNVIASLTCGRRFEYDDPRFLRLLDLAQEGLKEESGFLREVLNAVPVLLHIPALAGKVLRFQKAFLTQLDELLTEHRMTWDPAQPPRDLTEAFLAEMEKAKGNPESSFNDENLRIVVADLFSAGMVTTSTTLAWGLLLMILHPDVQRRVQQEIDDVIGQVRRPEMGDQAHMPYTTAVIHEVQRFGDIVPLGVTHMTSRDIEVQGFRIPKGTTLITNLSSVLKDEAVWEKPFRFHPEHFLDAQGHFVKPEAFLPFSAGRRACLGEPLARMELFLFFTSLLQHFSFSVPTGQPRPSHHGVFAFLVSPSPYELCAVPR
Nuclear receptor subfamily 1 group I member 2 (Rattus norvegicus), sequence (Q9R1A7 whole entry, looked up): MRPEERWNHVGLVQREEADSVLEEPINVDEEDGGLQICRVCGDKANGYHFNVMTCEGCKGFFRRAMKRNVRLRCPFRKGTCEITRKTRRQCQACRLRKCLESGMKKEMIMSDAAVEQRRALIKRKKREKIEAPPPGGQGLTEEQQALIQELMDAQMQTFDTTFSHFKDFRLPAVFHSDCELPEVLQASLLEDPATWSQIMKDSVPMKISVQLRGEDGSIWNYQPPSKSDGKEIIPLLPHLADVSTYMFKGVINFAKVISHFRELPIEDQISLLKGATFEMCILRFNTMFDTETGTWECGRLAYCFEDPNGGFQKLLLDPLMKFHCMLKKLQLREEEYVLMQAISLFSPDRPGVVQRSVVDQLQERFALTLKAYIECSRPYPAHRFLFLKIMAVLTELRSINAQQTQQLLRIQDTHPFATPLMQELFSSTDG

CN1Cc2cc(C(=O)N3CCC(C4CCNCC4)CC3)ccc2NC(CC(=O)O)C1=O (stereo not given)
inactive: Potency [1] | Potency [2] | Potency [3] | Potency [4] | Potency [5] | Potency [6] | Potency [7]

COc1ccc2cccc(CCNC(C)=O)c2c1
active: Potency [7] 34.7 µM
inactive: Potency [1] | Potency [2] | Potency [3] | Potency [4] | Potency [5] | Potency [6]

COC(C)OC
inactive: Potency [1] | Potency [2] | Potency [3] | Potency [4] | Potency [5] | Potency [6]

CC(CC=O)c1ccccc1 (stereo not given)
inactive: Potency [1] | Potency [2] | Potency [3] | Potency [4] | Potency [6]
active: Potency [5] 61.1 µM | Potency [7] 15.9 µM

CCOC(=O)C(F)(F)F
inactive: Potency [1] | Potency [2] | Potency [3] | Potency [4] | Potency [5] | Potency [7]
active: Potency [6] 35.6 µM

COCC(C)OC(C)=O (stereo not given)
inactive: Potency [1] | Potency [2] | Potency [3] | Potency [4] | Potency [5] | Potency [6]

CCc1cc(C2=C(C(=O)O)N(c3ccccc3C(F)(F)F)S(=O)(=O)c3ccccc32)cc2c1OCO2
active: Potency [2] 30.3 µM | Potency [4] 15.2 µM
inactive: Potency [1] | Potency [3] | Potency [5] | Potency [6]

CC1CCC(=O)C1=O (stereo not given)
inactive: Potency [1] | Potency [2] | Potency [3] | Potency [4] | Potency [5] | Potency [6]

O=P(O)(OCc1ccccc1)OCc1ccccc1
inactive: Potency [1] | Potency [2] | Potency [3] | Potency [4] | Potency [5] | Potency [6] | Potency [7]

COC(C)(C)CCO
inactive: Potency [1] | Potency [2] | Potency [3] | Potency [4] | Potency [5] | Potency [6]

O=C1OC(=O)C2C3C=CC(C3)C12 (stereo not given)
inactive: Potency [1] | Potency [2] | Potency [3] | Potency [4] | Potency [5] | Potency [6] | Potency [7]

CC1=CC=C(C(C)C)CC1
inactive: Potency [1] | Potency [2] | Potency [3] | Potency [4] | Potency [5] | Potency [6]

CN1C[C@H]2c3ccccc3Oc3ccc(Cl)cc3[C@@H]2C1
inactive: Potency [1] | Potency [2] | Potency [3] | Potency [4] | Potency [5]
active: Potency [6] 0.11 µM

CC(C)Nc1ccc(NC(C)C)c2c1C(=O)c1ccccc1C2=O
active: Potency [2] 25.3 µM | Potency [4] 16 µM | Potency [5] 1.27 µM
inactive: Potency [1] | Potency [3] | Potency [6]

CCCCC/C=C\C/C=C\CCCCCCCC(=O)NC(C)c1ccccc1 (stereo not given)
active: Potency [2] 26.6 µM | Potency [5] 21.1 µM | Potency [6] 4.36 µM | Potency [7] 4.9 µM
inactive: Potency [1] | Potency [3] | Potency [4]

C[C@@H]1C[C@H]2[C@@H]3CCC4=CC(=O)C=C[C@]4(C)[C@@]3(F)[C@@H](O)C[C@]2(C)[C@@]1(O)C(=O)COC(=O)c1ccncc1
active: Potency [5] 1.33 µM | Potency [6] 11 µM | Potency [7] 17.4 µM
inactive: Potency [1] | Potency [2] | Potency [3] | Potency [4]

OCCNCc1ccccc1
active: Potency [6] 35.6 µM | Potency [7] 44.8 µM
inactive: Potency [1] | Potency [2] | Potency [3] | Potency [4] | Potency [5]

O=C(O)c1ccc(-n2nc(-c3ccccc3O)nc2-c2ccccc2O)cc1
inactive: Potency [1] | Potency [3] | Potency [4] | Potency [5] | Potency [6] | Potency [7]
active: Potency [2] 18.8 µM

C/C=C/C=C/CO
inactive: Potency [1] | Potency [2] | Potency [3] | Potency [4] | Potency [5] | Potency [6] | Potency [7]

NCCCN1CCOCC1
inactive: Potency [1] | Potency [2] | Potency [3] | Potency [4] | Potency [5] | Potency [7]
active: Potency [6] 35.5 µM

NS(=O)(=O)c1ccc(N2CCCCS2(=O)=O)cc1
inactive: Potency [1] | Potency [2] | Potency [3] | Potency [4] | Potency [5] | Potency [6] | Potency [7]

CC(C)(C)OCC1CO1 (stereo not given)
inactive: Potency [1] | Potency [2] | Potency [3] | Potency [4] | Potency [5] | Potency [6] | Potency [7]

CN(C)c1ccc(CCO)cc1
inactive: Potency [1] | Potency [2] | Potency [3] | Potency [4] | Potency [5]
active: Potency [7] 28.1 µM

CCC(Cl)CCC(Cl)C(Cl)CC(Cl)C(Cl)C(Cl)CCl (stereo not given)
inactive: Potency [1] | Potency [2] | Potency [3] | Potency [4] | Potency [5] | Potency [6] | Potency [7]

CCCCO
inactive: Potency [1] | Potency [2] | Potency [3] | Potency [4] | max activation [8] -3.27%

CCOC(=O)C(=O)CCc1ccccc1
inactive: Potency [1] | Potency [2] | Potency [3] | Potency [4] | Potency [5]
active: Potency [7] 8.71 µM

NC(N)=NCCC[C@H](N)C(=O)O
inactive: caspase activation [1] 0.0391% [at 8.39 µM] | activity change, negative = cytotoxicity [2] -0.503% [at 8.39 µM] | caspase-3/7 activation [3] 0.0695% [at 8.39 µM] | activity change, negative = cytotoxicity [4] -0.647% [at 8.39 µM] | activation [5] -5.55% [at 8.39 µM] | activity change, negative = inhibition [6] -7.41% [at 10.5 µM] | activity change, negative = inhibition [7] 24.2% [at 10.5 µM]

CCC(C)c1cc(C(C)(C)C)c(O)c(C(C)(C)C)c1 (stereo not given)
active: Potency [5] 47.6 µM
inactive: Potency [1] | Potency [2] | Potency [3] | Potency [4] | Potency [7]

CCOC(=O)C(O)c1ccccc1 (stereo not given)
inactive: Potency [1] | Potency [2] | Potency [3] | Potency [4] | Potency [5] | Potency [6] | Potency [7]
